Measurements as given in PubChem BioAssay.
Calls of active or inactive are those of the source. How the calls were made is not given here.

Assay: compounds altering circadian rhythm period length – cell-based, LOPAC library, luminescence reporter (AID 2774);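 further: values are relative to mean of DMSO wells on each plate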
Conditions: circadian reporter cells, at 7 µM, actives lie on both sides

Row | SMILES | period change
1 | O=c1c(-c2ccc(O)cc2)coc2cc(O)ccc12 | 0.115 h (inactive)
2 | NC(=O)c1cccc(N)c1 | 0.16 h (inactive)
3 | O=C(O)c1cc([N+](=O)[O-])ccc1NCCCc1ccccc1 | 0.025 h (inactive)
4 | CC(CCc1ccc(O)cc1)NCCc1ccc(O)c(O)c1 (stereo unspecified) | 0.025 h (inactive)
5 | CCN1CCCC1CNC(=O)c1cc(S(N)(=O)=O)ccc1OC (stereo unspecified) | -0.06 h (inactive)
6 | O=c1[nH]c2cc(Cl)c(Cl)cc2[nH]c1=O | 0.15 h (inactive)

Assay: compounds altering viability of human ES cells (AID 493140);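 further: cells exposed to compounds for four days before counting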
Conditions: human embryonic stem cell survival screen; hits give high values

Row | SMILES | survival
7 | O=c1c(-c2ccc(O)cc2)coc2cc(O)ccc12 | 70.6 (inactive)
8 | COc1c2ccoc2nc2c(OC)c(OCC(O)C(C)(C)O)ccc12 (stereo unspecified) | 4.17 (inactive)
9 | CC(CCc1ccc(O)cc1)NCCc1ccc(O)c(O)c1 (stereo unspecified) | 15.4 (inactive)
10 | CCN1CCCC1CNC(=O)c1cc(S(N)(=O)=O)ccc1OC (stereo unspecified) | 17.8 (inactive)
11 | NC(Cn1ccc(=O)c(O)c1)C(=O)O (stereo unspecified) | 11.3 (inactive)
